This passage reports Potency and activity change, negative = cytotoxicity results from PubChem BioAssay (NCATS).

Molecules are shown by their SMILES. Inconclusive results are not listed. Where a call stands in place of a potency, no number is given. Values without a mark were called inactive. Active and inactive are the calls of the source. The call rests on the fitted dose curve; in most records, active means well fitted cell-killing curve with a large enough effect; inconclusive means small, poorly fitted or top-dose-only effect, or effect the other way; inactive means flat fitted curve, though single readings scatter.

For this assay, the system named is HeLa. Briefly: Primary qHTS to identify gynecologic anti-cancer compounds using libraries of approved drugs and bioactive compounds (AID 1345084). Further: nearly all actives have a fitted effect of over 55% in size. As to conditions: Gynecologic cancer cell panel viability, ATPlite luminescence, 48 h; series mostly up to 57.5 µM. The method, boiled down: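 Five-point cytotoxicity, 48 h drug exposure at 37 C, 5% CO2, on cells seeded 16 h beforehand. ATP content read by ATPlite luminescence.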
In the case of `Cc1cccc(-c2[nH]ncc2-c2ccc(F)c(-c3cnn(CCO)c3)c2)n1`, the Potency entry was “inactive”.

As to `CC1(C)CCC2(C(=O)OC3OC(COC4OC(CO)C(O)C(O)C4O)C(O)C(O)C3O)CCC3(C)C(=CCC4C5(C)CCC(OC6OCC(O)C(O)C6O)C(C)(C)C5CCC43C)C2C1O` (stereo not given), the activity change, negative = cytotoxicity is 20.6% [at 11.6 µM].

`CC(=O)O[C@@H]1[C@@H](O)[C@H](O[C@@H]2[C@@H](O)[C@@H](O)[C@H](O[C@H]3[C@H](O[C@H]4[C@H](O[C@H]5CC[C@@]6(C)C(CC[C@]7(C)C6CC=C6[C@@H]8CC(C)(C)CC[C@]8(C(=O)O)CC[C@]67C)[C@]5(C)CO)O[C@H](CO)[C@@H](O)[C@@H]4O)OC[C@@H](O)[C@@H]3O)O[C@H]2C)OC[C@H]1O` (stereo not given in full): the activity change, negative = cytotoxicity is 2.05% [at 11.6 µM].

Regarding `CN(C)CC#CCCC(=O)C(O)(c1ccccc1)C1CCC1` (stereo not given), the Potency result was “inactive”.

As for `Cc1cn2c(n1)Cc1ccc(Cl)cc1C(c1ccc(N)cc1)=N2`, the Potency result is “inactive”.

Regarding `CC1(CO)CC(O)[C@]2(C(=O)O)CCC34CC3(C=CC3[C@]5(C)C(CC[C@]34C)C(C)(CO)[C@@H](O)[C@H](O)[C@@H]5O)C2C1` (stereo not given in full), the Potency result is “inactive”.

In the case of `CC(=O)O[C@H]1C[C@@](O)(C(C)C)[C@@H]2[C@@H](OC(=O)c3ccc(O)cc3)CC(C)=CC[C@@]12C`, the Potency result is “inactive”.

In the case of `Cc1ccc(C(C)C)c(O[C@@H]2O[C@H](CO)[C@@H](O)[C@H](O)[C@H]2O)c1`, the Potency entry is “inactive”.

Turning to `O=C1Nc2ccccc2-c2nc3ccccc3c(=O)n2-c2c(O)cccc21`, the Potency result was “inactive”.

Regarding `COc1ccc(CN2CCN(CCCSc3cc(C(C)(C)C)c(O)c(C(C)(C)C)c3)CC2)c(OC)c1OC`, the activity change, negative = cytotoxicity is 8.85% [at 11.6 µM].
